# Test results published in PMC7862700, “An all-to-all approach to the identification of sequence-specific readers for epigenetic DNA modifications on cytosine”.
# What was measured:
# Experiment in all cases: DAPPL (digital affinity profiling via proximity ligation, sequencing); 10 mM Tris-HCl pH 7.5, 50 mM NaCl, 1 mM DTT, 4% glycerol, room temperature, 30 min; GST-TFs on glutathione beads, 16-mer random dsDNA library, 0.1% formaldehyde crosslink after washing; high values mean tight binding
# FLI1 = target: T1, FLI1 (Homo sapiens, UniProt Q01543 1-452); settings: protein: recombinant; tags: N-terminal GST; dsDNA, one strand shown
# T1 sequence: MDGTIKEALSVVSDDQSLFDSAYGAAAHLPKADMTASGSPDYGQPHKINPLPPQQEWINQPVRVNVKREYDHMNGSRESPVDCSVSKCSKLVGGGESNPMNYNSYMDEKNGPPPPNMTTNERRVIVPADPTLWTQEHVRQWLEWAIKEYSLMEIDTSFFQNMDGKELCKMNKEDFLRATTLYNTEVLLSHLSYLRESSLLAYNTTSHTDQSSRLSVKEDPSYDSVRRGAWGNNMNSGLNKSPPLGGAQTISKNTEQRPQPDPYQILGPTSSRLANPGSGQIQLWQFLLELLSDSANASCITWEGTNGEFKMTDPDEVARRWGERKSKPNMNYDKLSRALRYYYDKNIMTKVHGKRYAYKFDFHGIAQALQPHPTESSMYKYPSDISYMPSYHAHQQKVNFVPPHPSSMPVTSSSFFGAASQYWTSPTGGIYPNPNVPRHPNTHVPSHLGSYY
# Procedure, shortened: (§1)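 Each value of binding signal is a hexamer's read frequency for a factor divided by the same hexamer's frequency in the tag-only sample. Barcoded, bead-captured GST fusions of human transcription factors made in yeast were pooled with that sample and incubated with 200 nmole of a random double-stranded 16-mer DNA library in Tris/NaCl/DTT/glycerol buffer at room temperature for 30 min. Washing, 0.1% formaldehyde crosslinking, proximity ligation, PCR and Illumina NextSeq500 sequencing followed.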
# ELK1 = target: T2, ELK1 (Homo sapiens, UniProt P19419 1-428); settings: protein: recombinant; tags: N-terminal GST; dsDNA, one strand shown
# T2 sequence: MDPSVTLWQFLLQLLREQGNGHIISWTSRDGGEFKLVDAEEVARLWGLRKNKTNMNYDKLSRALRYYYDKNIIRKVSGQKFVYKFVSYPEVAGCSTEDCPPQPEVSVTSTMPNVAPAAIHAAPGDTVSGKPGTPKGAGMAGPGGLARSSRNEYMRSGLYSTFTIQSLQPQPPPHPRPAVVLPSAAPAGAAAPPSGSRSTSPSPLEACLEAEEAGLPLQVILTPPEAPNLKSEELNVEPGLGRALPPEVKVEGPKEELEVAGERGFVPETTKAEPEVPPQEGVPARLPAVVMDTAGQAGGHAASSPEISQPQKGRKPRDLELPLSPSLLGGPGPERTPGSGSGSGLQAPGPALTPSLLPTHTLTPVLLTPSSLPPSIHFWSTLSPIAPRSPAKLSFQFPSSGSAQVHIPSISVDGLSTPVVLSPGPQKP
# Procedure, shortened: as §1
# GABPA = target: T3, GABPA (Homo sapiens, UniProt Q06546 1-454); settings: protein: recombinant; tags: N-terminal GST; dsDNA, one strand shown
# T3 sequence: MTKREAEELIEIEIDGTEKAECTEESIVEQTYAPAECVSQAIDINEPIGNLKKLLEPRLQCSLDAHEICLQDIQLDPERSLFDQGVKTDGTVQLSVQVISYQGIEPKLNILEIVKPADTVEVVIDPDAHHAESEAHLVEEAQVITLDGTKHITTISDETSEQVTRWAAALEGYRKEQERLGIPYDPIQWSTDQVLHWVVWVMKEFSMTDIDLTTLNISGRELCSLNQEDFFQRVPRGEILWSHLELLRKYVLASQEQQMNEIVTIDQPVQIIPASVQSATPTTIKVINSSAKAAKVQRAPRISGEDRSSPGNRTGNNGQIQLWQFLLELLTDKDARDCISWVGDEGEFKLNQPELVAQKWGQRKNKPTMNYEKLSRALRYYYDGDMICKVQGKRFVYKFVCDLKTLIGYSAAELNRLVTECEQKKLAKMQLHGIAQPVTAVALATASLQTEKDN
# Procedure, shortened: as §1
# ERG = target: T4, ERG (Homo sapiens, UniProt P11308 1-479); settings: protein: recombinant; tags: N-terminal GST; dsDNA, one strand shown
# T4 sequence: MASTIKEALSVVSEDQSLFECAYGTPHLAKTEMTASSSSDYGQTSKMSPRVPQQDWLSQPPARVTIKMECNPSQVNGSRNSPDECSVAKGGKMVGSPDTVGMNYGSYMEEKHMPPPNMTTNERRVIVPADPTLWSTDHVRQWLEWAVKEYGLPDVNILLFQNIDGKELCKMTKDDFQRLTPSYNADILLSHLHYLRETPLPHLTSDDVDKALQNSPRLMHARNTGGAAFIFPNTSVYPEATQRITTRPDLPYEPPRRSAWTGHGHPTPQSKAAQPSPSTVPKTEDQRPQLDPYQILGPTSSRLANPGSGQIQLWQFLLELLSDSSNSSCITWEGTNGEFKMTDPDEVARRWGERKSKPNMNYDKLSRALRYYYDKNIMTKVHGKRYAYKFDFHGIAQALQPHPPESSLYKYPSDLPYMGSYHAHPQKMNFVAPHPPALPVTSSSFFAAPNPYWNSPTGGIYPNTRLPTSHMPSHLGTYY
# Procedure, shortened: as §1
# ELF1 = ELF1 (Homo sapiens, UniProt P32519 1-619); settings: protein: recombinant; tags: N-terminal GST; dsDNA, one strand shown
# Procedure, shortened: as §1
# EHF = target: T5, EHF (Homo sapiens, UniProt Q9NZC4 1-300); settings: protein: recombinant; tags: N-terminal GST; dsDNA, one strand shown
# T5 sequence: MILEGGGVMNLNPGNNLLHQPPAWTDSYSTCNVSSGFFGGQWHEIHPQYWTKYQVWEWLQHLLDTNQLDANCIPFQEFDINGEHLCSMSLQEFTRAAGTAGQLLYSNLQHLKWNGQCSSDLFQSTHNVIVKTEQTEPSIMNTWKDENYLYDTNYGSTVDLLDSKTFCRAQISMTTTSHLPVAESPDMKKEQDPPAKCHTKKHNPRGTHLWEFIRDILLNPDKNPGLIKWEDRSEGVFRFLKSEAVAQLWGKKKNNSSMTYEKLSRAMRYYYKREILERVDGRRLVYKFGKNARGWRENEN
# Procedure, shortened: as §1
# SPI1 = SPI1 (Homo sapiens, UniProt P17947 1-270); settings: protein: recombinant; tags: N-terminal GST; dsDNA, one strand shown
# Procedure, shortened: as §1
# SPIB = SPIB (Homo sapiens, UniProt Q01892 1-262); settings: protein: recombinant; tags: N-terminal GST; dsDNA, one strand shown
# Procedure, shortened: as §1
# ELK3 = target: T6, ELK3 (Homo sapiens, UniProt P41970 1-407); settings: protein: recombinant; tags: N-terminal GST; dsDNA, one strand shown
# T6 sequence: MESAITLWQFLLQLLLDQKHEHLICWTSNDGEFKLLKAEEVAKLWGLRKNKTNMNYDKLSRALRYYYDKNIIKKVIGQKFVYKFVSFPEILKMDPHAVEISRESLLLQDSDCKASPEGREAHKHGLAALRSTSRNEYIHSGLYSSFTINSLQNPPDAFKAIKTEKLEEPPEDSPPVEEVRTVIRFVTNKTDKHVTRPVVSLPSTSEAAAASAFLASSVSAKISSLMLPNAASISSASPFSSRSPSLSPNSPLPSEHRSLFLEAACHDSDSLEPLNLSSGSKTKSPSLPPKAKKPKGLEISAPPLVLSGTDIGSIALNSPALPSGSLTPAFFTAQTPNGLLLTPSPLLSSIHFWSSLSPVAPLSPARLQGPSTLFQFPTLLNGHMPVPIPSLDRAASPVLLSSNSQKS
# Procedure, shortened: as §1
# FEV = target: T7, FEV (Homo sapiens, UniProt Q99581 1-238); settings: protein: recombinant; tags: N-terminal GST; dsDNA, one strand shown
# T7 sequence: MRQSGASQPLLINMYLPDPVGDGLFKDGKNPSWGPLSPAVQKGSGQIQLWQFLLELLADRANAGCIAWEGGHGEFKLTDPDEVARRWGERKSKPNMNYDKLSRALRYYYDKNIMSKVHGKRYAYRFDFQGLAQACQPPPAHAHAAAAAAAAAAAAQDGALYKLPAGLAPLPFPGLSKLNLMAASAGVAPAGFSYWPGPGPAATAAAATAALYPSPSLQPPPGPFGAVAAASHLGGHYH
# Procedure, shortened: as §1
# ETV5 = ETV5 (Homo sapiens, UniProt P41161 1-510); settings: protein: recombinant; tags: N-terminal GST; dsDNA, one strand shown
# Procedure, shortened: as §1
# HSF1 = HSF1 (Homo sapiens, UniProt Q00613 1-529); settings: protein: recombinant; tags: N-terminal GST; chain copies: 3; dsDNA, one strand shown
# Procedure, shortened: as §1
# SPIC = target: T8, SPIC (Homo sapiens, UniProt Q8N5J4 1-248); settings: protein: recombinant; tags: N-terminal GST; dsDNA, one strand shown
# T8 sequence: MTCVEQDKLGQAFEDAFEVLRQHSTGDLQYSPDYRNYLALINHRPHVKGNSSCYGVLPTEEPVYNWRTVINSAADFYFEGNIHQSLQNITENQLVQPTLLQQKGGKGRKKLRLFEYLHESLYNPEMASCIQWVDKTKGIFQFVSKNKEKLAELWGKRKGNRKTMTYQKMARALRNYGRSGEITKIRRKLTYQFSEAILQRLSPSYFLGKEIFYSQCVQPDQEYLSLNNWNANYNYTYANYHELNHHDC
# Procedure, shortened: as §1
# ELF4 = ELF4 (Homo sapiens, UniProt Q99607 1-663); settings: protein: recombinant; tags: N-terminal GST; dsDNA, one strand shown
# Procedure, shortened: as §1
# ELK4 = target: T9, ELK4 (Homo sapiens, UniProt P28324-2 1-405); settings: protein: recombinant; tags: N-terminal GST; dsDNA, one strand shown
# T9 sequence: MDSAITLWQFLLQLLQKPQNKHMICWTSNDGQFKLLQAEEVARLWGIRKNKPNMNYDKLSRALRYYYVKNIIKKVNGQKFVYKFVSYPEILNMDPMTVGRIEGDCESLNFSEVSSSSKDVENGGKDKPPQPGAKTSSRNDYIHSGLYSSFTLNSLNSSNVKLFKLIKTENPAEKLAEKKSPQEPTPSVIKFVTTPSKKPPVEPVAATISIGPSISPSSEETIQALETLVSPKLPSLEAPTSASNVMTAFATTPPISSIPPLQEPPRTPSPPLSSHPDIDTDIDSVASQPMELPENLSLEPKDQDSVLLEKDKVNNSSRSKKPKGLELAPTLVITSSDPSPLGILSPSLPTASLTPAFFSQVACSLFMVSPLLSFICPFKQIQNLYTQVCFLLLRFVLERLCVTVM
# Procedure, shortened: as §1
# ETV2 = target: T10, ETV2 (Homo sapiens, UniProt O00321 1-342); settings: protein: recombinant; tags: N-terminal GST; dsDNA, one strand shown
# T10 sequence: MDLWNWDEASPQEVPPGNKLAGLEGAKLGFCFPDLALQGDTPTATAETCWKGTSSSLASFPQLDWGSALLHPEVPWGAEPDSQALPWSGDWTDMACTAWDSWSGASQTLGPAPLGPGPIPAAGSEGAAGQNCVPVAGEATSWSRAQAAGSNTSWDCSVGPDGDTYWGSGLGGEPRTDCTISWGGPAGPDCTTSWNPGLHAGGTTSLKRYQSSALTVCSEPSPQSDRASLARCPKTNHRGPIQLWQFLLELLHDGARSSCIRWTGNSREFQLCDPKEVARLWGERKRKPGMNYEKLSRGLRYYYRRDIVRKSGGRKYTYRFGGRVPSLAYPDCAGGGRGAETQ
# Procedure, shortened: as §1
# ELF3 = target: T11, ELF3 (Homo sapiens, UniProt P78545 1-371); settings: protein: recombinant; tags: N-terminal GST; dsDNA, one strand shown
# T11 sequence: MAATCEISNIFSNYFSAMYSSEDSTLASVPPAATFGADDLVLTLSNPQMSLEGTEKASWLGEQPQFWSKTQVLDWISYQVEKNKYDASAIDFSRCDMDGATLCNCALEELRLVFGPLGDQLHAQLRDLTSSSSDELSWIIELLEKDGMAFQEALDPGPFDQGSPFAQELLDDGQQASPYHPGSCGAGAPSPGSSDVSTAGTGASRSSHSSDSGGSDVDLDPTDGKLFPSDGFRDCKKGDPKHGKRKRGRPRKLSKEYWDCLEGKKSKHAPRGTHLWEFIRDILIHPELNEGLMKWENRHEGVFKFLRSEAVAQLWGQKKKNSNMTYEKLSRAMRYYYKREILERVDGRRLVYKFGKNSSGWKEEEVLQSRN
# Procedure, shortened: as §1
# CRX = CRX (Homo sapiens, UniProt O43186 1-299); settings: protein: recombinant; tags: N-terminal GST; dsDNA, one strand shown
# Procedure, shortened: as §1
# ETV1 = ETV1 (Homo sapiens, UniProt P50549 1-477); settings: protein: recombinant; tags: N-terminal GST; dsDNA, one strand shown
# Procedure, shortened: as §1
# Sequence of HSF1 (Q00613 whole entry): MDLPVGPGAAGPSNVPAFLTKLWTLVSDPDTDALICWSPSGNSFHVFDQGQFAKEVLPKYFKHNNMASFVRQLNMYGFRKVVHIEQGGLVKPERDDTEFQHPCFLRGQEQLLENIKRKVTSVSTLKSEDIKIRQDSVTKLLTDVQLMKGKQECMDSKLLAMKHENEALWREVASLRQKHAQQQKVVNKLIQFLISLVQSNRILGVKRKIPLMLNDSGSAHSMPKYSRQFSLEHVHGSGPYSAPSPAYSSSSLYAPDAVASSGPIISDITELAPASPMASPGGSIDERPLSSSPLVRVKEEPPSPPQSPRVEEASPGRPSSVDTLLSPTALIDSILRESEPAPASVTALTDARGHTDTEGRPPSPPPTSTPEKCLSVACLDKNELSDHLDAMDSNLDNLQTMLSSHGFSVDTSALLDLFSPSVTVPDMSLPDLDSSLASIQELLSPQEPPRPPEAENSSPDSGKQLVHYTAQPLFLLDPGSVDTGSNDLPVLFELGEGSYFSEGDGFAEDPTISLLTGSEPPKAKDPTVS
# Sequence of ETV5 (P41161 whole entry): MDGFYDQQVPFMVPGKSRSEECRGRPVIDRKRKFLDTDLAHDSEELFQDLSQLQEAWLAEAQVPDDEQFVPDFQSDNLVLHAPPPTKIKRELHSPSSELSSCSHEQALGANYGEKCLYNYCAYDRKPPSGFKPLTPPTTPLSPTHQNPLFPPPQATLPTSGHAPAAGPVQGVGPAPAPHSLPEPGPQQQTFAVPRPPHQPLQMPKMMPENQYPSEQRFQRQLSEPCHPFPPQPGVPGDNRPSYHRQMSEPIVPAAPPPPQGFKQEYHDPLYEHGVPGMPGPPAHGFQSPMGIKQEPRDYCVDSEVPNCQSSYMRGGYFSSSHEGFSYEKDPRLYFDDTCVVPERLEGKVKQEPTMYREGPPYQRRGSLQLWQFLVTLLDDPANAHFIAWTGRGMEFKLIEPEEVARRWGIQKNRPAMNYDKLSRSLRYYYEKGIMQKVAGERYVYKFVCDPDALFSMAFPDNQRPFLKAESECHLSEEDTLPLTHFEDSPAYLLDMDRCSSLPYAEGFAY
# Sequence of CRX (O43186 whole entry): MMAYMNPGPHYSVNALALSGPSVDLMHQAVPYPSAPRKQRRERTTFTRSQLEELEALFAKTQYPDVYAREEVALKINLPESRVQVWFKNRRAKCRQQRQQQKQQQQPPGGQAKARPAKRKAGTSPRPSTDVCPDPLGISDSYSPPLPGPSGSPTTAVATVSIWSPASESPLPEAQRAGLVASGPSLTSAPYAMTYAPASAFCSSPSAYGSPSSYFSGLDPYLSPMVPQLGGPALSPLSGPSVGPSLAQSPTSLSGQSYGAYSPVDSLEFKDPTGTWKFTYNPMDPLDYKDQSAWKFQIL
# Sequence of ELF1 (P32519 whole entry): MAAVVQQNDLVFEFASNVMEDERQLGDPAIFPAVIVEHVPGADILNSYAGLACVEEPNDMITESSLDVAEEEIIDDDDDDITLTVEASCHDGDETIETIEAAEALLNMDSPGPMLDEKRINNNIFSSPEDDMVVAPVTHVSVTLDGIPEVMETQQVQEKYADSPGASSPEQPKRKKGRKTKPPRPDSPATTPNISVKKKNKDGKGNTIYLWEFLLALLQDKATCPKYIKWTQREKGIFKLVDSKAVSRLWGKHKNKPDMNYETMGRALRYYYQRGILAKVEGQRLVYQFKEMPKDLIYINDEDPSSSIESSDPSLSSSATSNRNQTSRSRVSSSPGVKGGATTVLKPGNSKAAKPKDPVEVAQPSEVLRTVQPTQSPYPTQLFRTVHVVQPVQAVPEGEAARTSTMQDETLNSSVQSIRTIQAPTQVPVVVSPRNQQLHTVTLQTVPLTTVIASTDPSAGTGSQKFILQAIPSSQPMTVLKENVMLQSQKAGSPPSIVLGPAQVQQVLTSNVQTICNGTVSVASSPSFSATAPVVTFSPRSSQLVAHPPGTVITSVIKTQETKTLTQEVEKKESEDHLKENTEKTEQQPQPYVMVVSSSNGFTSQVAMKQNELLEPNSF
# Sequence of SPIB (Q01892 whole entry): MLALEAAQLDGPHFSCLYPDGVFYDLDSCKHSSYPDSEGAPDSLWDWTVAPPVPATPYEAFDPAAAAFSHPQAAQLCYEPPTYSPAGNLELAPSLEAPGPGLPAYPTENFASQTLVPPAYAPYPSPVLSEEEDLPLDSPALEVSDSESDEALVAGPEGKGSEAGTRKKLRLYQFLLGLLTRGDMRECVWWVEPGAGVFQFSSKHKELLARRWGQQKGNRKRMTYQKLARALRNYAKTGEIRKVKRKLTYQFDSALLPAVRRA
# Sequence of ETV1 (P50549 whole entry): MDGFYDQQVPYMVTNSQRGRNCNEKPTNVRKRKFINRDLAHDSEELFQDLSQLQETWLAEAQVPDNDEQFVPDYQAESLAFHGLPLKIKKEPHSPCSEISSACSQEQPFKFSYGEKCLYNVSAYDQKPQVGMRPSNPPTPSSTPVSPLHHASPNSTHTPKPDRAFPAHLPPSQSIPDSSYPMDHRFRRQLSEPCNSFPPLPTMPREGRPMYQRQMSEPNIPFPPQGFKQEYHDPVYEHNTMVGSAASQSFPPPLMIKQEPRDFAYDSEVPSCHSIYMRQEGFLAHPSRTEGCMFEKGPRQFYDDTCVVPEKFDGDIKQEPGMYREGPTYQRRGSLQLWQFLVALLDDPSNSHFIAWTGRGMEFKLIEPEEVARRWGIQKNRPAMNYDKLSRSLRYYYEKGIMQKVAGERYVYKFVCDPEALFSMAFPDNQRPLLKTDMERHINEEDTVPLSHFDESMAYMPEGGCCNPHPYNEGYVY
# Sequence of ELF4 (Q99607 whole entry): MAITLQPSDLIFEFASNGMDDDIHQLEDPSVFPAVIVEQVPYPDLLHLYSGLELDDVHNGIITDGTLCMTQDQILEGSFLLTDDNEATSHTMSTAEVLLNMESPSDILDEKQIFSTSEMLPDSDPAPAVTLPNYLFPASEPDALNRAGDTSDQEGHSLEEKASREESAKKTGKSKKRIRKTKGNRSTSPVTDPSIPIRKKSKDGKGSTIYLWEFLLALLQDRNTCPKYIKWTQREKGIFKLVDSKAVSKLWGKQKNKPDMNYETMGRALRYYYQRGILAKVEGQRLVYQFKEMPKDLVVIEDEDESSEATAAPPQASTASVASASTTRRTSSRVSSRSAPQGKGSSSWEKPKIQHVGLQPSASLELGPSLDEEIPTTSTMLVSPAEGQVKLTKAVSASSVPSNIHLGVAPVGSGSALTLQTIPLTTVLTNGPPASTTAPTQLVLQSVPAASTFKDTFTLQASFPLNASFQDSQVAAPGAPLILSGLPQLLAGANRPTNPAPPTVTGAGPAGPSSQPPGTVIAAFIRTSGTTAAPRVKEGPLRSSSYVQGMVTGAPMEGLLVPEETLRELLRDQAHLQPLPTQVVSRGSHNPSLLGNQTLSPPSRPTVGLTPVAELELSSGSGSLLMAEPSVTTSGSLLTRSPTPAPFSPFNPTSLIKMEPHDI
sequence,measurement,setting,value
CCCGCT,binding signal,FLI1,"1.38 fold enrichment (6-mer frequency, TF over GST control)"
same,binding signal,ELK1,"1.31 fold enrichment (6-mer frequency, TF over GST control)"
same,binding signal,GABPA,"1.34 fold enrichment (6-mer frequency, TF over GST control)"
same,binding signal,ERG,"1.3 fold enrichment (6-mer frequency, TF over GST control)"
same,binding signal,ELF1,"1.44 fold enrichment (6-mer frequency, TF over GST control)"
same,binding signal,EHF,"1.48 fold enrichment (6-mer frequency, TF over GST control)"
same,binding signal,SPI1,"1.37 fold enrichment (6-mer frequency, TF over GST control)"
same,binding signal,SPIB,"1.35 fold enrichment (6-mer frequency, TF over GST control)"
same,binding signal,ELK3,"1.35 fold enrichment (6-mer frequency, TF over GST control)"
same,binding signal,FEV,"1.35 fold enrichment (6-mer frequency, TF over GST control)"
same,binding signal,ETV5,"1.32 fold enrichment (6-mer frequency, TF over GST control)"
same,binding signal,HSF1,"1.26 fold enrichment (6-mer frequency, TF over GST control)"
same,binding signal,SPIC,"1.25 fold enrichment (6-mer frequency, TF over GST control)"
same,binding signal,ELF4,"1.49 fold enrichment (6-mer frequency, TF over GST control)"
same,binding signal,ELK4,"1.62 fold enrichment (6-mer frequency, TF over GST control)"
same,binding signal,ETV2,"1.16 fold enrichment (6-mer frequency, TF over GST control)"
same,binding signal,ELF3,"1.32 fold enrichment (6-mer frequency, TF over GST control)"
same,binding signal,CRX,"1.25 fold enrichment (6-mer frequency, TF over GST control)"
same,binding signal,ETV1,"1.44 fold enrichment (6-mer frequency, TF over GST control)"
